The values below come from PubChem BioAssay (Tox21).

Records with an inconclusive call do not appear. Values without a mark were called inactive. Activity calls are given as the source filed them. Unless noted, calls come from the whole dose curve; as a rule, active = well fitted curve in the direction sought with a large enough effect in the repeat runs; inconclusive = weak or mixed curves; inactive = no such curve, though single readings can be large; an effect the other way counts as inactive or inconclusive.

A short description of experiment [1]: qHTS assay to identify small molecule agonists of the peroxisome proliferator-activated receptor delta (PPARd) signaling pathway - cell viability counter screen (AID 743211). Note: nearly all actives have a fitted effect of over 55% in size. The method, boiled down: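 Tox21 library compounds, delivered in DMSO, were incubated 17 h with PPARd-bla HEK293H cells; cytotoxicity was taken from CellTiter-Glo luminescence read 30 min after reagent addition.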

The target of experiment [2] is Bile acid receptor (Homo sapiens) (UniProt Q96RI1). The experiment is described as follows: qHTS assay to identify small molecule antagonists of the farnesoid-X-receptor (FXR) signaling pathway (AID 743217; active = well fitted inhibition curve with a large enough effect in the signal ratio in the repeat runs, not every such curve was filed as active; the % refers to the signal ratio). The method in brief: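 Antagonist mode against 50 uM (final) chenodeoxycholic acid stimulation in FXR-bla HEK 293T cells, 16 h at 37 °C. Inhibition detected as reduced beta-lactamase activity via LiveBLAzer B/G FRET fluorescence after 2 h at room temperature.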
(In general: Quantitative high-throughput screening tests each substance at several concentrations.)

Experiment [3] can be described thus: qHTS assay to identify small molecule agonists of the farnesoid-X-receptor (FXR) signaling pathway - cell viability counter screen (AID 743218). Note: nearly all actives have a fitted effect of over 45% in size. The method in brief:
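Cytotoxicity counter-screen run in parallel, same wells: FXR-UAS-bla HEK 293T cells dosed 16 h at 37 C, viability read by CellTiter-Glo luminescence after 30 min at room temperature.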

For experiment [4], the target named is Bile acid receptor (Homo sapiens) (UniProt Q96RI1). Briefly: qHTS assay to identify small molecule agonists of the farnesoid-X-receptor (FXR) signaling pathway (AID 743220; active = well fitted activation curve with a large enough effect in the signal ratio in the repeat runs, not every such curve was filed as active; the % refers to the signal ratio). The method in brief: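 Beta-lactamase reporter under UAS control in GeneBLAzer FXR HEK 293T cells (5000/well) measured with LiveBLAzer FRET substrate after 2 h at room temperature. Compound exposure lasted 16 h at 37C.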

Experiment [5] can be described thus: qHTS assay to identify small molecule antagonists of the farnesoid-X-receptor (FXR) signaling pathway - cell viability counter screen (AID 743221; active = well fitted cell-killing curve with a large enough effect in the repeat runs, not every such curve was filed as active; note: nearly all actives have a fitted effect of over 50% in size). The method, boiled down:
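Cytotoxicity is taken from ATP luminescence (CellTiter-Glo, 30 min, room temperature) in FXR-bla HEK 293T cells previously incubated 16 h at 37 C with compound and chenodeoxycholic acid at 50 uM final.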

The target of experiment [6] is Vitamin D3 receptor (Homo sapiens) (UniProt P11473). Briefly: qHTS assay to identify small molecule agonists of the vitamin D receptor (VDR) signaling pathway (AID 743222; calls by dose curve). The method in brief: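 Quantitative HTS agonist-mode screen: compounds in DMSO were pin-transferred onto VDR-bla cells and incubated 16 h at 37C, 5% CO2. Reporter activity was detected with LiveBLAzer B/G FRET substrate after 2 h at room temperature.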

The target is the same in experiment [7]. The experiment is described as follows: qHTS assay to identify small molecule antagonists of the vitamin D receptor (VDR) signaling pathway (AID 743223; active = well fitted inhibition curve with a large enough effect in the signal ratio in the repeat runs, not every such curve was filed as active; the % refers to the signal ratio). The method in brief: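 Quantitative HTS in VDR-bla reporter cells stimulated with 1alpha,25-dihydroxyvitamin D3, 3 nM final. Compound exposure 16 h, 37C, 5% CO2. Read-out: beta-lactamase FRET substrate fluorescence, 2 h RT.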

Experiment [8] can be described thus: qHTS assay to identify small molecule agonists of the vitamin D receptor (VDR) signaling pathway - cell viability counter screen (AID 743224). Note: series mostly up to about 63 µM; nearly all actives have a fitted effect of over 50% in size. The method in brief: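 Viability is measured in the same wells as the VDR-bla reporter assay: after 16 h compound treatment and 2 h substrate loading, CellTiter-Glo is added and luminescence read 30 min later.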
A short description of experiment [9]: qHTS assay to identify small molecule antagonists of the vitamin D receptor (VDR) signaling pathway - cell viability counter screen (AID 743225). Note: nearly all actives have a fitted effect of over 50% in size. The method, boiled down: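 Same-well multiplex: following 16 h treatment of HEK 293T cells carrying a UAS-driven beta-lactamase reporter with compound and agonist (3 nM final), and a 2 h FRET substrate step, CellTiter-Glo was added and luminescence read after 30 min.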

Experiment [10] can be described thus: qHTS assay to identify small molecule agonists of the NFkB signaling pathway (AID 1159509; active = well fitted curve in the direction sought with a large enough effect in the signal ratio in the repeat runs, not every such curve was filed as active; the % refers to the signal ratio; note: series mostly up to about 61 µM). The method, boiled down: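 NFkB-bla ME-180 cells carry a beta-lactamase reporter under an NF-kB response element. They were plated overnight, then exposed to compounds for 5 h at 37 C. Read-out is LiveBLAzer FRET after 1.5 hr at room temperature (405 nm excitation; 460/530 nm emission).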

A short description of experiment [11]: qHTS assay to identify small molecule agonists of the NFkB signaling pathway - cell viability counter screen (AID 1159515; calls by dose curve; note: series mostly up to about 61 µM; nearly all actives have a fitted effect of over 55% in size). The method in brief:
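Multiplexed viability readout: after the 5 hr compound exposure and 1.5 hr FRET substrate step, CellTiter-Glo reagent went into the same NFkB-bla ME-180 wells; ATP luminescence was measured after 30 min at room temperature.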

Experiment [12] is described as follows: qHTS assay to identify small molecule agonists of the endoplasmic reticulum stress response signaling pathway (AID 1159516; active = well fitted activation curve with a large enough effect in the signal ratio in the repeat runs, not every such curve was filed as active; the % refers to the signal ratio). The method, boiled down: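 Tox21 10K library screened in quantitative HTS format on ESRE-bla HeLa cells, a beta-lactamase reporter under ER stress response element control; 5 hr treatment, FRET read.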
Experiment [13] in a line: qHTS assay to identify small molecule antagonists of the retinoid-related orphan receptor gamma (ROR-gamma) signaling pathway - cell viability counter screen (AID 1159520). Note: nearly all actives have a fitted effect of over 50% in size. The method, boiled down:
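Tet-on ROR gamma CHO cells were given compounds for 2 hr, then doxycycline hyclate at 1 uM final, and incubated 16 hr at 37 C. Viability was measured as ATP content by CellTiter-Glo luminescence.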

Experiment [14] addresses Nuclear receptor ROR-gamma (Homo sapiens) (UniProt P51449). The experiment is described as follows: qHTS assay to identify small molecule antagonists of the retinoid-related orphan receptor gamma (ROR-gamma) signaling pathway (AID 1159521; note: nearly all actives have a fitted effect of over 50% in size; note: potency is the fitted concentration of half-maximal effect). The method, boiled down: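 Inducible-expression reporter assay: doxycycline (1 uM final) switched on RORγ in CHO cells bearing a ROR response element-luciferase construct, with test compounds present from 2 h beforehand. Decreased luminescence after 16 h defined antagonist activity.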

Experiment [15] can be described thus: qHTS assay to identify small molecule agonists of the AP-1 signaling pathway - cell viability counter screen (AID 1159525; calls by dose curve; note: nearly all actives have a fitted effect of over 55% in size). The method, boiled down: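 AP-1-bla ME-180 cells in Opti-MEM with 0.5% dialyzed FBS, compound exposure 5 h at 37 C in 15-point titration. Viability read in the same wells as ATP content by CellTiter-Glo luminescence, normalised to tetra-n-octylammonium bromide and DMSO controls.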

A short description of experiment [16]: qHTS assay to identify small molecule agonists of the AP-1 signaling pathway (AID 1159526; calls by dose curve).
In experiment [17] the target is Peroxisome proliferator-activated receptor delta (Homo sapiens) (UniProt Q03181). The experiment is described as follows: qHTS assay to identify small molecule antagonists of the peroxisome proliferator-activated receptor delta (PPARd) signaling pathway (AID 743215; active = well fitted inhibition curve with a large enough effect in the signal ratio in the repeat runs, not every such curve was filed as active; the % refers to the signal ratio;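 note: cells stimulated with agonist L165041 at 300 nM final during compound exposure; series mostly up to about 62 µM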). The method in brief:
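Inhibition of L165041-driven (300 nM final) PPARd signaling is scored in HEK293H UAS-bla cells. Exposure lasts 17 h at 37 C; beta-lactamase activity is then read by FRET substrate fluorescence after 2 h at room temperature.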

Experiment [18] shares this target. Briefly: qHTS assay to identify small molecule agonists of the peroxisome proliferator-activated receptor delta (PPARd) signaling pathway (AID 743212; calls by dose curve). The method, boiled down: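 GeneBLAzer UAS-bla HEK293H cells carrying a PPARδ construct were exposed to compounds at 37 °C. Beta-lactamase activity was read by FRET fluorescence after 2 h at room temperature with LiveBLAzer B/G substrate.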

Experiment [19] in a line: qHTS assay to identify small molecule antagonists of the peroxisome proliferator-activated receptor delta (PPARd) signaling pathway - cell viability counter screen (AID 743213). Note: nearly all actives have a fitted effect of over 50% in size. The method, boiled down:
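PPARd-bla HEK293H cells (3000/well) got compound plus 300 nM L165041 agonist for 17 h at 37 C. Viability in the same wells came from CellTiter-Glo luminescence after 30 min at room temperature.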

Vitamin D3 receptor (Homo sapiens), sequence (P11473 whole entry, looked up): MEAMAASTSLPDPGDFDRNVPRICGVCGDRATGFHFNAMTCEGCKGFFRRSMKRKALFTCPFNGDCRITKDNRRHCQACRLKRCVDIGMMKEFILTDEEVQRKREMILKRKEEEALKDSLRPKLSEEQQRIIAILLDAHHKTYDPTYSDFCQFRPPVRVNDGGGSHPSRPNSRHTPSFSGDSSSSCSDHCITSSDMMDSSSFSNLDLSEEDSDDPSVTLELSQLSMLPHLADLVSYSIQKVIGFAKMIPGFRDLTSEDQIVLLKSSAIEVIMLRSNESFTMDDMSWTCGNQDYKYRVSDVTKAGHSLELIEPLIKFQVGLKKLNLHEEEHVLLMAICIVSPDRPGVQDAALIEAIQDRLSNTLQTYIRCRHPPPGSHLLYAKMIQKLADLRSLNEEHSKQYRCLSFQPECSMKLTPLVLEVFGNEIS
Bile acid receptor (Homo sapiens), sequence (Q96RI1 whole entry, looked up): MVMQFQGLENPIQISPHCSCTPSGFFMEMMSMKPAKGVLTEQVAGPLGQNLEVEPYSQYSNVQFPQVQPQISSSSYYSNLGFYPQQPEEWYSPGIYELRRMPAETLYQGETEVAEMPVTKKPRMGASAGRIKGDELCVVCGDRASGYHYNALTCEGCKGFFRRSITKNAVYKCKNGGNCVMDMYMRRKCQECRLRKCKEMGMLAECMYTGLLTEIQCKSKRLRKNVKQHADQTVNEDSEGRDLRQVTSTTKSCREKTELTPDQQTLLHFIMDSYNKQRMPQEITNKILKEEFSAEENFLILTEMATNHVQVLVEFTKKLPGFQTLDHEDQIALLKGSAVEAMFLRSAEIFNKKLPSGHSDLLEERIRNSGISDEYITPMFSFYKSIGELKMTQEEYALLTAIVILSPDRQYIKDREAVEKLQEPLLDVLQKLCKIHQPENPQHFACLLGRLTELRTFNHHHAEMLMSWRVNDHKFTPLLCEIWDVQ
Peroxisome proliferator-activated receptor delta (Homo sapiens), sequence (Q03181 whole entry, looked up): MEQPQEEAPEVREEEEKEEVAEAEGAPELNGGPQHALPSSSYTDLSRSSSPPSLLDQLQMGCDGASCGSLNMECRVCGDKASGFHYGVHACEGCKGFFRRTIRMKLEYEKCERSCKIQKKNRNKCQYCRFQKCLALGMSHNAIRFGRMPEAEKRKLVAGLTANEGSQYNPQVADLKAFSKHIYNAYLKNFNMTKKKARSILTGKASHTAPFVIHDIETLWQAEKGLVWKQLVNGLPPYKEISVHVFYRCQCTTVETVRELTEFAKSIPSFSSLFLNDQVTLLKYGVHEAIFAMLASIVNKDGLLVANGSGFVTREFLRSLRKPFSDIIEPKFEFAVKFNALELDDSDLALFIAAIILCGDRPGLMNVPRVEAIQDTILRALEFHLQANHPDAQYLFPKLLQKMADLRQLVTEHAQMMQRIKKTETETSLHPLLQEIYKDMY

On to `O=P(O)(O)Oc1ccccc1`, for which the Potency result in experiment [1], in [3], in experiment [4], in [5], in experiment [8] and in experiment [9] was “inactive” in each case. For the same compound, the Potency result in experiment [11], in experiment [12], in experiment [13], in [14] and in experiment [15] was “inactive” each time. In addition, the call in [2], in experiment [6], in experiment [7], in experiment [10] and in [16] was inactive.
For `C[C@@H]1[C@H](O)[C@@H](C)/C=C/C=C\C=C\C=C\C=C\C=C\C=C\[C@H](O[C@@H]2O[C@H](C)[C@@H](O)[C@H](N)[C@@H]2O)C[C@@H]2O[C@](O)(C[C@@H](O)C[C@@H](O)[C@H](O)CC[C@@H](O)C[C@@H](O)CC(=O)O[C@H]1C)C[C@H](O)[C@H]2C(=O)O` (stereo in doubt), the Potency result in experiment [5], in [9], in experiment [11], in experiment [12], in experiment [13] and in [15] was “inactive” throughout. In addition, the call in experiment [10] was inactive.
Regarding `CC(=O)OCC(=O)[C@@]1(OC(C)=O)[C@@H](C)C[C@H]2[C@@H]3C[C@H](F)C4=CC(=O)C=C[C@]4(C)[C@@]3(F)[C@@H](O)C[C@@]21C`, the Potency result in [1], in experiment [17], in [5], in experiment [11], in [12] and in experiment [13] was “inactive” throughout. Also, in [15], the Potency entry was “inactive”. In addition, the compound was called inactive in experiment [7], in experiment [10] and in experiment [16].
With `Cc1ccc(Cl)cc1N`, the Potency result in experiment [1], in experiment [17], in [4], in [5], in [9] and in experiment [11] was “inactive” in each case. Moreover, the Potency entry in experiment [12], in [14] and in experiment [15] was “inactive” in each case. In addition, the compound was classed as inactive in experiment [18], in [2], in [6], in experiment [7], in experiment [10] and in [16].
As to `C=CC(=O)O`, the Potency result in [1], in experiment [19], in experiment [17], in [3], in experiment [8] and in experiment [9] was “inactive” throughout. The Potency entry in [11], in experiment [12], in [13] and in experiment [15] was “inactive” throughout. Further, the result in experiment [6], in experiment [7], in [10] and in experiment [16] was inactive.
Consider `COC(=O)C1=C(C)NC(C)=C(C(=O)OC(C)(C)CN(C)CCC(c2ccccc2)c2ccccc2)C1c1cccc([N+](=O)[O-])c1` (configuration not stated), for which the Potency entry in [1], in experiment [19], in experiment [17], in experiment [3], in experiment [11] and in experiment [12] was “inactive” throughout. Moreover, the Potency result in experiment [15] is “inactive”. In addition, the compound was called inactive in experiment [18], in [6], in [7], in experiment [10] and in experiment [16]. For the same compound, the Potency in experiment [14] is 11.9 µM (active).
Consider `c1ccc(CNc2ncnc3c2ncn3C2CCCCO2)cc1` (configuration not stated), for which the Potency result in experiment [1], in [17], in experiment [4], in experiment [5], in [11] and in experiment [12] was “inactive” in each case. Further, the Potency result in experiment [14] and in [15] was “inactive” each time. Besides, the result in experiment [18], in experiment [2], in [6], in experiment [10] and in experiment [16] was inactive.
Consider `CCCCCC`, for which the Potency entry in experiment [1], in experiment [19], in experiment [3], in experiment [4], in [5] and in experiment [9] was “inactive” each time. Further, the Potency result in [11], in experiment [12], in experiment [13] and in experiment [15] was “inactive” each time. Besides, the result in [2], in experiment [10] and in experiment [16] was inactive.
As for `Cc1ccc(S(=O)(=O)NC(=O)NC2CCCCC2)cc1`, the Potency entry in [1], in experiment [17], in experiment [3], in experiment [5], in experiment [8] and in [9] was “inactive” in each case. Further, the Potency result in [11], in experiment [12], in [13] and in [15] was “inactive” throughout. The outcome in experiment [10] and in experiment [16] was inactive.
`CCCCCCC(O)CCCCCCCCCCC(=O)OC` (configuration not stated): the Potency result in experiment [1], in experiment [19], in experiment [3], in [5], in experiment [8] and in experiment [9] was “inactive” each time. The Potency result in experiment [11], in [12], in experiment [13] and in experiment [15] was “inactive” throughout. For the same compound, the compound was called inactive in experiment [18], in [6], in experiment [7] and in experiment [10].
